Inconclusive results are not listed. Calls of active or inactive are those of the source. Unless noted, the call rests on the fitted dose curve; in most records, active means well fitted curve in either direction with a large enough effect (not every such curve was filed as active); inconclusive means small, poorly fitted or top-dose-only effect, or another doubt; inactive means flat fitted curve, though single readings scatter.
Experiments:
[1] = biological target: Lysosomal acid glucosylceramidase (Homo sapiens) (UniProt P04062); experiment: Glucocerebrosidase-p2 (AID 348; in the data active means potency below about 10 µM; further: potency means the concentration at half of the fitted maximal effect); details: purified GBA, blue fluorogenic substrate, 40 min
Sequence of Lysosomal acid glucosylceramidase (Homo sapiens) (P04062 whole entry, looked up): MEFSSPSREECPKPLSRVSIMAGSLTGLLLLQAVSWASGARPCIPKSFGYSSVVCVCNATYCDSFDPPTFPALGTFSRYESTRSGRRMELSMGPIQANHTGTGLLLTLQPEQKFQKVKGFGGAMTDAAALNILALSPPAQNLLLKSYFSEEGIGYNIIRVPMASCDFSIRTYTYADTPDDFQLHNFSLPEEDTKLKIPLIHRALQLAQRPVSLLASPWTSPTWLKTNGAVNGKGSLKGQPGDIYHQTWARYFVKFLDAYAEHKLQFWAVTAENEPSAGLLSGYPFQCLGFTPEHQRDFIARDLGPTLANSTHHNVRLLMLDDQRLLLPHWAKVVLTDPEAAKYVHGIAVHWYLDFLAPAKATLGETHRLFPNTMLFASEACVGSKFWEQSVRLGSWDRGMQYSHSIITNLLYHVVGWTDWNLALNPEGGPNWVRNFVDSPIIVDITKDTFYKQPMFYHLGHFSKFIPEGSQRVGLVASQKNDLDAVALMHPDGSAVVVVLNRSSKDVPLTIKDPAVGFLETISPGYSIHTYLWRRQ
How it was run: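 Normal human glucocerebrosidase (0.2 nM) with blue fluorogenic substrate (80 uM final) in citrate/phosphate pH 5.9 with 10mM sodium taurocholate, 0.01% tween-20; 40 min RT, NaOH/glycine stop; fluorescence Ex 365/Em 440; AC50 from a titration from 0.6 nM upwards.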

[2] = AP1 Signaling Pathway (AID 357); details: ME-180 AP-1-bla reporter, EGF-induced, beta-lactamase ratio, 5 h; at 7.69 µM (top of the series) unless noted;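 further: ME-180 reporter cells stimulated with EGF at its EC50 level; on the % scale 0 is the no-effect control and ±100 the full control effect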
How it was run: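 First, ME-180 AP-1-bla cells were cultured overnight at 37 °C in low-serum Opti-MEM. Next, titrated compounds with EC50 EGF were incubated 5 hours. Finally, CCF4 was added for 2.5 hours and the 460/530 nm ratio recorded.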

[3] = NFAT Signaling Pathway (AID 444); details: Jurkat NFAT-bla M1, carbachol, beta-lactamase ratio, 5 h; at 7.69 µM (top of the series) unless noted;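 further: carbachol stimulus at about its EC50 of 1 µM final; on the % scale 0 is the no-effect control and ±100 the full control effect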
How it was run: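 Jurkat cells with NFAT-driven β-lactamase reporter and co-expressed M1 receptor, stimulated with carbachol (final 1 uM, ~EC50), compound titration, 5 h at 37 °C. CCF4 loaded 1 h at RT; 460/530 nm ratio gave %activity and AC50.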

[4] = Stat Signaling Pathway (AID 446); details: ME-180 (cervical carcinoma) SIE beta-lactamase reporter, IL-6 stimulated, 5 h; at 7.69 µM (top of the series) unless noted;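 further: ME-180 cervical cancer cells given 40 pM IL-6 alongside compound; SIE-controlled beta-lactamase reporter measured as 460/530 nm FRET emission ratio; on the % scale 0 is the no-effect control and ±100 the full control effect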
How it was run: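 FRET read-out (405 nm excitation, 460/530 nm emission) of a beta-lactamase reporter under a STAT-inducible element in ME-180 cervical carcinoma cells. Cells with compound receive 40 pM IL-6 for 5 h. Values are normalised to AC90 stimulation and AC90 JAK-inhibitor controls.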

[5] = biological target: Glucocorticoid receptor (Homo sapiens) (UniProt P04150); experiment: GR-GFP Redistribution (AID 450;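 active means compounds whose dose series gives a full or clear partial fitted curve of increased nuclear translocation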; further: potency means the concentration at half of the fitted maximal effect); details: U2OS GR-GFP nuclear translocation, laser cytometry, 2 h
Sequence of Glucocorticoid receptor (Homo sapiens) (P04150 whole entry, looked up, the tested form may be a part): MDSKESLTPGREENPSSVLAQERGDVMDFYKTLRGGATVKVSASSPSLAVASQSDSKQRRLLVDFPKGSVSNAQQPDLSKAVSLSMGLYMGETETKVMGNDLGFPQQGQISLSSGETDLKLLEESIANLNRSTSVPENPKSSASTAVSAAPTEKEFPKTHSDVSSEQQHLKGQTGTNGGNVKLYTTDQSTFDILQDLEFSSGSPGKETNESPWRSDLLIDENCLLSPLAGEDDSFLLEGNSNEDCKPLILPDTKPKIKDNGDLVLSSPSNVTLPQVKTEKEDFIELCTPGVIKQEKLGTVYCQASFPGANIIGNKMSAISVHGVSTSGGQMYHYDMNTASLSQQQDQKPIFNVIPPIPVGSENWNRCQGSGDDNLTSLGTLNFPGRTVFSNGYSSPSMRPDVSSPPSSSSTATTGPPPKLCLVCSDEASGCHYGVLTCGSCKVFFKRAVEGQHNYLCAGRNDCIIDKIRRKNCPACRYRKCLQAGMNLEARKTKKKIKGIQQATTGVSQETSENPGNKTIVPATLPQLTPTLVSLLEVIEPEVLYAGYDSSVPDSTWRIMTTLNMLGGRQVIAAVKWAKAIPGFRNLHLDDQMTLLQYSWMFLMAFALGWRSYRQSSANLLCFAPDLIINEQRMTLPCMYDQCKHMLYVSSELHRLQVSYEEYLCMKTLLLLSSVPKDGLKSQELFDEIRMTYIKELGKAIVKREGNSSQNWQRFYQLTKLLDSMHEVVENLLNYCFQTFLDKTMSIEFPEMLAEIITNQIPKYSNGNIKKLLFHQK

[6] = biological target: Glucocorticoid receptor (Homo sapiens) (UniProt P04150); experiment: GR-EFC Redistribution (AID 451; calls by dose curve; further: potency means the concentration at half of the fitted maximal effect); details: CHO-K1 GR-EFC translocation, beta-gal luminescence, 2 h
How it was run: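 CHO-K1 cells expressing nuclear EA and GR-ED fragments of b-gal; compounds titrated up to 46 uM final, 2 h at 37 C. GR nuclear translocation read as complemented b-gal luminescence after 1 h RT detection.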

[7] = biological target: Mitogen-activated protein kinase 10 (Mus musculus) (UniProt Q61831); experiment: JNK3 AlphaScreen Assay (AID 530); details: JNK3 lysate, c-Jun phosphorylation; series mostly up to 11.4 µM;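 further: kinase came from lysate of stimulated human HepG2 cells; signal reports phosphorylation of biotinylated GST-cJun 1-79 at Ser73 with 10 µM ATP; on the % scale 0 is the no-effect control and ±100 the full control effect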
How it was run: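 HepG2 lysate (IL-1b/TNFa pre-activated) + biotin-GST-cJun 1-79 + anti-pSer73 cJun; cpd titration, 15 min RT; ATP 10 uM start; Tris pH 7.6, MgCl2, DTT, vanadate; beads in EDTA buffer; AlphaScreen.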

[8] = biological target: 3',5'-cyclic-AMP phosphodiesterase 4B (Homo sapiens) (UniProt Q07343); experiment: qHTS Assay for Inhibitors of PDE-IV (AID 607; active means well fitted activation curve with a large enough effect in the main read-out, with a control signal flat, not every such curve was filed as active; further: % of control where 0% means no effect); details: HEK293 ACTOne CNG channel cells, membrane potential fluorescence; series mostly up to 22.9 µM
Sequence of 3',5'-cyclic-AMP phosphodiesterase 4B (Homo sapiens) (Q07343 whole entry, looked up): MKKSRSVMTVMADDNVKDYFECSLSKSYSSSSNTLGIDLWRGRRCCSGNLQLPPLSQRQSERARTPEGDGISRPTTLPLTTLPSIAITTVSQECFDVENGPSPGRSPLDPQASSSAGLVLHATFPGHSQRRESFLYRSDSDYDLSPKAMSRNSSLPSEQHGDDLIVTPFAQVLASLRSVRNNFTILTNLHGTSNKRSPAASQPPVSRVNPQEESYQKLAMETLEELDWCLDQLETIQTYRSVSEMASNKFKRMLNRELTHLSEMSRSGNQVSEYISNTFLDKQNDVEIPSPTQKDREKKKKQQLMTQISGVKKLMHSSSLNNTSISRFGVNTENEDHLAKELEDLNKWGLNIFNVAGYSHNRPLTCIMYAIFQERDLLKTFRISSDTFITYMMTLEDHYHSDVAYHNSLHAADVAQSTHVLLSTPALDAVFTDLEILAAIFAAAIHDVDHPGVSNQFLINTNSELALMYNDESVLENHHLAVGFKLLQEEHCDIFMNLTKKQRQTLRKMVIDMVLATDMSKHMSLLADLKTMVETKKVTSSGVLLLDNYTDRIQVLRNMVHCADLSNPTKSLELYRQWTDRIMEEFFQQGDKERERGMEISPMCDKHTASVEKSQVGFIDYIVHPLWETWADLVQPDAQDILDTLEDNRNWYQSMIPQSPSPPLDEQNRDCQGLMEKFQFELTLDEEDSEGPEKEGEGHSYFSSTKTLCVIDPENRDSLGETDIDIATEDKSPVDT
How it was run: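 Cell-based read-out of cAMP via a modified cyclic nucleotide-gated channel and membrane potential dye (535/590 nm) in HEK293 cells expressing PDE4 endogenously. Compounds tested up to 22.9 uM final; 100 uM RO 20-1724 reference.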

O=C(O)C1C(C(=O)O)C(C(=O)O)C1C(=O)O (stereo not drawn)
inactive: Potency [1] > 11.4 µM | activity change, negative = inhibition [2] -0.701% | activity change, negative = inhibition [3] -1.31% | activity, negative = inhibition [4] 0.791% | Potency [5] > 46 µM | Potency [6] > 9.22 µM | Potency [7] | Potency [8]

[N-]=[N+]=CC(=O)COC(=O)c1ccccc1
inactive: Potency [1] > 11.4 µM | activity change, negative = inhibition [2] 9.2% | activity change, negative = inhibition [3] 16.5% | activity, negative = inhibition [4] -0.859% | Potency [5] > 46 µM | Potency [6] > 9.22 µM | Potency [7] | Potency [8]

O=C(O)CN(CC(=O)O)c1ccccc1
inactive: Potency [1] > 11.4 µM | activity change, negative = inhibition [2] 7.7% | activity change, negative = inhibition [3] 8.14% | activity, negative = inhibition [4] 13.6% | Potency [5] > 46 µM | Potency [6] > 9.22 µM | Potency [7] | Potency [8]

O=C(O)C[C@@H](C(=O)O)C1c2ccccc2-c2ccccc21
inactive: Potency [1] > 11.4 µM | activity change, negative = inhibition [2] -0.496% | activity change, negative = inhibition [3] -1.69% | activity, negative = inhibition [4] -5.83% | Potency [5] > 46 µM | Potency [6] > 9.22 µM | Potency [7] | Potency [8]

CC(C)(CCC(C)(C)c1ccccc1)c1ccccc1
inactive: Potency [1] > 11.4 µM | activity change, negative = inhibition [2] -0.999% | activity change, negative = inhibition [3] 5.11% | activity, negative = inhibition [4] -2.84% | Potency [5] > 46 µM | Potency [6] > 9.22 µM | Potency [7] | Potency [8]

O=C(CN1C(=O)c2ccccc2C1=O)[C@@H](O)CN1C(=O)c2ccccc2C1=O
inactive: Potency [1] > 11.4 µM | activity change, negative = inhibition [2] -10.3% | activity change, negative = inhibition [3] 13.9% | activity, negative = inhibition [4] -0.0648% | Potency [5] > 46 µM | Potency [6] > 9.22 µM | Potency [7] | Potency [8]

NNC(=O)CS(=O)(=O)Nc1ncccn1
inactive: Potency [1] > 11.4 µM | activity change, negative = inhibition [2] -0.0437% | activity change, negative = inhibition [3] 3.94% | activity, negative = inhibition [4] -3.75% | Potency [5] > 46 µM | Potency [6] > 9.22 µM | Potency [7] | Potency [8]

NC(N)=NCCCC(=O)O
inactive: Potency [1] > 11.4 µM | activity change, negative = inhibition [2] -2.56% | activity change, negative = inhibition [3] 13.2% | activity, negative = inhibition [4] 4.79% | Potency [5] > 46 µM | Potency [6] > 9.22 µM | Potency [7] | Potency [8]

CCN(CC(=O)O)C(=O)c1cccnc1
inactive: Potency [1] > 11.4 µM | activity change, negative = inhibition [2] -4.46% | activity change, negative = inhibition [3] 5.05% | activity, negative = inhibition [4] -6.57% | Potency [5] > 46 µM | Potency [6] > 9.22 µM | Potency [7] | Potency [8]

O=C(O)C[C@@H](C(=O)O)c1ccccc1[N+](=O)[O-]
inactive: Potency [1] > 11.4 µM | activity change, negative = inhibition [2] 10.5% | activity change, negative = inhibition [3] 13% | activity, negative = inhibition [4] 6.64% | Potency [5] > 46 µM | Potency [6] > 9.22 µM | Potency [7] | Potency [8]

CCCc1cc(COC)c(C#N)c(=O)[nH]1
inactive: Potency [1] > 11.4 µM | activity change, negative = inhibition [2] 1.77% | activity change, negative = inhibition [3] -2.55% | activity, negative = inhibition [4] 3.43% | Potency [5] > 46 µM | Potency [6] > 9.22 µM | Potency [7] | Potency [8]

C[C@H](CCC(=O)NN)[C@@H]1CC[C@@H]2[C@H]3CC[C@H]4C[C@@H](O)CC[C@@]4(C)[C@@H]3CC[C@]21C
inactive: Potency [1] > 11.4 µM | activity change, negative = inhibition [2] 12.8% | activity change, negative = inhibition [3] 17% | activity, negative = inhibition [4] -5.92% | Potency [5] > 46 µM | Potency [6] > 9.22 µM | Potency [7] | Potency [8]

c1ccc(-c2ccc(-c3ccc(C4=NCCN4)cc3)o2)cc1
inactive: Potency [1] > 11.4 µM | activity change, negative = inhibition [2] 8.2% | activity change, negative = inhibition [3] 9.65% | activity, negative = inhibition [4] 25.4% | Potency [5] > 46 µM | Potency [6] > 9.22 µM | Potency [7] | Potency [8]

COc1ccc(Cc2ccc3[nH]c(=O)cc(C)c3c2)cc1S(=O)(=O)O
inactive: Potency [1] > 11.4 µM | activity change, negative = inhibition [2] 7.37% | activity change, negative = inhibition [3] 8.36% | activity, negative = inhibition [4] 5.41% | Potency [5] > 46 µM | Potency [6] > 9.22 µM | Potency [7] | Potency [8]

CNC[C@@H](SC)c1ccc(O)c(O)c1
inactive: Potency [1] > 11.4 µM | activity change, negative = inhibition [2] 1.24% | activity change, negative = inhibition [3] 7.41% | activity, negative = inhibition [4] 21% | Potency [5] > 46 µM | Potency [6] > 9.22 µM | Potency [7] | Potency [8]

O=C(c1nc2ccc([N+](=O)[O-])cc2[nH]c1=O)[C@@H](O)c1ccc2c(c1)OCO2
inactive: Potency [1] > 11.4 µM | activity change, negative = inhibition [2] -1.57% | activity change, negative = inhibition [3] 2.9% | activity, negative = inhibition [4] 12.9% | Potency [5] > 46 µM | Potency [6] > 9.22 µM | Potency [7] | Potency [8]

— PubChem BioAssay (NCATS)
